In PubChem BioAssay AID1159580 (chemical genetic matrix, 2015):
“And” between values parts separate entries of the source, which are not always exact repeats. Equal values may be shown once. Among all 5,500 compounds or so, about 2,000 (36%) were called active. Not shown: some 18% with an inconclusive outcome. Rule as the data show it: active = normalized growth mostly below about 0.91 (no sharp cut-off); inconclusive = no clear call, values can overlap the other calls; inactive = mostly above about 0.92. The list shows a part of the results.

Assay: chemical genetic growth profiling, strain panel (AID 1159580);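 also: tested at 20 µM; growth read once vehicle control cultures reached saturation at 30 °C; 1 = growth at the plate median or of vehicle wells; lower values mean less growth of the strain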
Details: S. cerevisiae deletion strains, growth OD

Measured: normalized growth

CC(C)CC(N(C)C)C1(c2ccc(Cl)cc2)CCC1 (stereo unspecified)
inactive: locus YAL013W, strain DEP1, hits give low values 1 | locus YAL021C, strain ccr4, hits give low values 0.987 | locus YAL026C, strain drs2, hits give low values 1.01 | locus YAL030W, strain snc1, hits give low values 1.01 | locus YBL061C, strain skt5, hits give low values 1 | locus YBR009C, strain hhf1, hits give low values 1 | locus YBR021W, strain FUR4, hits give low values 0.952 | locus YBR023C, strain chs3, hits give low values 1.01 | locus YBR171W, strain sec66, hits give low values 1.01 | locus YBR229C, strain ROT2, hits give low values 0.999 | locus YBR231C, strain swc5, hits give low values 1.02 | locus YBR279W, strain paf1, hits give low values 1.01 | locus YCL011C, strain gbp2, hits give low values 0.999 | locus YCL016C, strain dcc1, hits give low values 0.994 | locus YCL029C, strain bik1, hits give low values 1.02 | locus YCL069W, strain vba3, hits give low values 1 | locus YCR088W, strain abp1, hits give low values 1.02 | locus YDL005C, strain med2, hits give low values 1.01 | locus YDL035C, strain GPR1, hits give low values 1.02 | locus YDL040C, strain nat1, hits give low values 0.999 | locus YDL074C, strain BRE1, hits give low values 1 | locus YDL101C, strain DUN1, hits give low values 1 | locus YDL134C, strain PPH21, hits give low values 1.01 | locus YDL185W, strain tfp1, hits give low values 1.01 | locus YDL192W, strain arf1, hits give low values 1.02 | locus YDR001C, strain nth1, hits give low values 0.994 | locus YDR069C, strain doa4, hits give low values 1.03 | locus YDR101C, strain arx1, hits give low values 1.01 | locus YDR137W, strain rgp1, hits give low values 1.12 | locus YDR150W, strain NUM1, hits give low values 1.01 | locus YDR159W, strain sac3, hits give low values 0.994 | locus YDR162C, strain NBP2, hits give low values 0.99 | locus YDR195W, strain ref2 1.04 | locus YDR297W, strain sur2, hits give low values 1.01 | locus YDR318W, strain mcm21, hits give low values 1.02 | locus YDR334W, strain swr1, hits give low values 1.01 | locus YDR335W, strain msn5, hits give low values 1 | locus YDR388W, hits give low values 1.02 | locus YDR392W, strain spt3, hits give low values 0.976 | locus YDR502C, strain sam2, hits give low values 1.01 | locus YEL003W, strain gim4, hits give low values 1 | locus YEL037C, strain rad23, hits give low values 1.01 | locus YEL061C, strain CIN8 (second series), hits give low values 1 | locus YEL061C, strain CIN8, hits give low values 0.993 | locus YER015W, strain faa2, hits give low values 0.982 | locus YER016W, strain bim1, hits give low values 1 | locus YER110C, hits give low values 1.01 | locus YER111C, strain swi4, hits give low values 1.01 | locus YER155C, strain BEM2 (second series), hits give low values 1.03 | locus YER155C, strain BEM2, hits give low values 0.969 | locus YER167W, strain BCK2, hits give low values 0.983 | locus YFR010W, strain ubp6, hits give low values 1.02 | locus YGL078C, strain dbp3, hits give low values 1 | locus YGL086W, strain mad1, hits give low values 1.01 | locus YGL167C, strain pmr1, hits give low values 0.997 | locus YGL173C, strain kem1, hits give low values 1 | locus YGL227W, strain vid30, hits give low values 1.01 | locus YGL240W, strain doc1, hits give low values 1.03 | locus YGL248W, strain PDE1, hits give low values 0.999 | locus YGL253W, strain hxk2, hits give low values 1 | locus YGR078C, strain PAC10, hits give low values 1.01 | locus YGR135W, strain pre9, hits give low values 1.02 | locus YGR229C, strain SMI1, hits give low values 0.986 | locus YGR252W, strain gcn5, hits give low values 1.03 | locus YHR013C, strain ard1, hits give low values 1.02 | locus YHR027C, strain rpn1, hits give low values 1 | locus YHR030C, strain SLT2, hits give low values 1.01 and 1.02 | locus YHR079C, strain IRE1 (second series), hits give low values 1.01 | locus YHR079C, strain IRE1, hits give low values 1.01 | locus YHR094C, strain hxt1, hits give low values 1.01 | locus YHR129C, strain ARP1, hits give low values 1 | locus YHR142W, strain chs7, hits give low values 1 | locus YHR200W, strain rpn10, hits give low values 1.02 | locus YIL066C, strain RNR3, hits give low values 0.997 | locus YIL073C, strain SPO22, hits give low values 1.02 | locus YIL125W, strain kgd1, hits give low values 1 | locus YIR030C, strain dcg1, hits give low values 1.01 | locus YJL092W, strain hpr5, hits give low values 1 | locus YJL095W, strain BCK1 (second series), hits give low values 1 | locus YJL095W, strain BCK1, hits give low values 1.01 and 0.998 | locus YJL115W, strain asf1, hits give low values 1.02 | locus YJL129C, strain trk1, hits give low values 1.03 | locus YJL134W, strain LCB3, hits give low values 1 | locus YJL154C, strain vps35, hits give low values 1.01 | locus YJL164C, strain tpk1, hits give low values 0.995 | locus YJL166W, strain qcr8, hits give low values 1.02 | locus YJL168C, strain set2, hits give low values 1.01 | locus YJL187C, strain SWE1 (second series), hits give low values 1.01 | locus YJL187C, strain SWE1, hits give low values 1.01 | locus YJR043C, strain POL32, hits give low values 0.999 | locus YJR066W, strain TOR1, hits give low values 0.961
